Laboratory results published in PubChem BioAssay AID1159580 (chemical genetic matrix, 2015).
Where “and” joins values, the source holds several entries; their conditions need not be identical. Equal entries are not always repeated. Among all 5,500 compounds or so, about 2,000 (36%) were called active. About 18% were inconclusive and are not listed. No stated cut-off is given here; in the data, active means normalized growth mostly below about 0.91 (no sharp cut-off); inconclusive means no clear call, values can overlap the other calls; inactive means mostly above about 0.92. Some of the results follow.

Assay: chemical genetic growth profiling, strain panel (AID 1159580);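 further: tested at 20 µM; growth read once vehicle control cultures reached saturation at 30 °C; 1 = growth at the plate median or of vehicle wells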
Details: S. cerevisiae deletion strains, growth OD

Measured: normalized growth

CN(C)CCCO[C@H]1[C@@H](C(O)CO)OC2OC(C)(C)O[C@@H]21 (some centres not stated)
inactive: locus YAL013W, strain DEP1, stronger effect = lower value 0.928 | locus YAL021C, strain ccr4, stronger effect = lower value 1 | locus YAL026C, strain drs2, stronger effect = lower value 0.98 | locus YAL030W, strain snc1, stronger effect = lower value 0.98 | locus YBL061C, strain skt5, stronger effect = lower value 0.98 | locus YBR009C, strain hhf1, stronger effect = lower value 0.985 | locus YBR021W, strain FUR4, stronger effect = lower value 0.953 | locus YBR023C, strain chs3, stronger effect = lower value 0.98 | locus YBR171W, strain sec66, stronger effect = lower value 0.964 | locus YBR229C, strain ROT2, stronger effect = lower value 0.993 | locus YBR231C, strain swc5, stronger effect = lower value 0.992 | locus YBR279W, strain paf1, stronger effect = lower value 1.01 | locus YCL011C, strain gbp2, stronger effect = lower value 0.956 | locus YCL016C, strain dcc1, stronger effect = lower value 0.973 | locus YCL029C, strain bik1, stronger effect = lower value 0.984 | locus YCL061C, strain MRC1, stronger effect = lower value 0.987 | locus YCL069W, strain vba3, stronger effect = lower value 0.996 | locus YCR088W, strain abp1, stronger effect = lower value 0.994 | locus YDL005C, strain med2, stronger effect = lower value 0.995 | locus YDL035C, strain GPR1, stronger effect = lower value 0.946 | locus YDL040C, strain nat1, stronger effect = lower value 0.995 | locus YDL074C, strain BRE1, stronger effect = lower value 0.871 | locus YDL101C, strain DUN1, stronger effect = lower value 0.994 | locus YDL134C, strain PPH21, stronger effect = lower value 0.991 | locus YDL185W, strain tfp1, stronger effect = lower value 0.98 | locus YDL192W, strain arf1, stronger effect = lower value 0.966 | locus YDR001C, strain nth1, stronger effect = lower value 0.968 | locus YDR069C, strain doa4, stronger effect = lower value 0.989 | locus YDR101C, strain arx1, stronger effect = lower value 0.981 | locus YDR137W, strain rgp1, stronger effect = lower value 0.963 | locus YDR150W, strain NUM1, stronger effect = lower value 0.995 | locus YDR159W, strain sac3, stronger effect = lower value 0.982 | locus YDR162C, strain NBP2, stronger effect = lower value 1.08 | locus YDR195W, strain ref2 0.995 | locus YDR297W, strain sur2, stronger effect = lower value 0.992 | locus YDR318W, strain mcm21, stronger effect = lower value 0.933 | locus YDR334W, strain swr1, stronger effect = lower value 0.938 | locus YDR335W, strain msn5, stronger effect = lower value 0.981 | locus YDR388W, stronger effect = lower value 0.989 | locus YDR392W, strain spt3, stronger effect = lower value 0.921 | locus YDR502C, strain sam2, stronger effect = lower value 0.937 | locus YEL003W, strain gim4, stronger effect = lower value 0.98 | locus YEL037C, strain rad23, stronger effect = lower value 0.977 | locus YEL061C, strain CIN8 (second series), stronger effect = lower value 0.975 | locus YEL061C, strain CIN8, stronger effect = lower value 0.993 | locus YER015W, strain faa2, stronger effect = lower value 0.991 | locus YER016W, strain bim1, stronger effect = lower value 0.999 | locus YER110C, stronger effect = lower value 0.946 | locus YER111C, strain swi4, stronger effect = lower value 0.986 | locus YER155C, strain BEM2 (second series), stronger effect = lower value 0.98 | locus YER155C, strain BEM2, stronger effect = lower value 1 | locus YER167W, strain BCK2, stronger effect = lower value 0.915 | locus YFR010W, strain ubp6, stronger effect = lower value 0.971 | locus YGL078C, strain dbp3, stronger effect = lower value 1 | locus YGL167C, strain pmr1, stronger effect = lower value 0.984 | locus YGL173C, strain kem1, stronger effect = lower value 0.964 | locus YGL227W, strain vid30, stronger effect = lower value 0.987 | locus YGL240W, strain doc1, stronger effect = lower value 1 | locus YGL248W, strain PDE1, stronger effect = lower value 0.977 | locus YGL253W, strain hxk2, stronger effect = lower value 0.996 | locus YGR078C, strain PAC10, stronger effect = lower value 0.907 | locus YGR135W, strain pre9, stronger effect = lower value 0.929 | locus YGR252W, strain gcn5, stronger effect = lower value 0.849 | locus YHR013C, strain ard1, stronger effect = lower value 0.973 | locus YHR027C, strain rpn1, stronger effect = lower value 0.968 | locus YHR030C, strain SLT2, stronger effect = lower value 0.984 and 0.969 | locus YHR079C, strain IRE1 (second series), stronger effect = lower value 0.977 | locus YHR079C, strain IRE1, stronger effect = lower value 0.984 | locus YHR094C, strain hxt1, stronger effect = lower value 0.986 | locus YHR129C, strain ARP1, stronger effect = lower value 0.963 | locus YHR142W, strain chs7, stronger effect = lower value 0.946 | locus YHR200W, strain rpn10, stronger effect = lower value 0.948 | locus YIL066C, strain RNR3, stronger effect = lower value 0.951 | locus YIL073C, strain SPO22, stronger effect = lower value 0.932 | locus YIL125W, strain kgd1, stronger effect = lower value 0.993 | locus YIR030C, strain dcg1, stronger effect = lower value 0.986 | locus YJL092W, strain hpr5, stronger effect = lower value 0.987 | locus YJL095W, strain BCK1 (second series), stronger effect = lower value 0.993 | locus YJL095W, strain BCK1, stronger effect = lower value 0.883 and 0.978 | locus YJL115W, strain asf1, stronger effect = lower value 0.963 | locus YJL129C, strain trk1, stronger effect = lower value 1.01 | locus YJL134W, strain LCB3, stronger effect = lower value 0.993 | locus YJL154C, strain vps35, stronger effect = lower value 0.966 | locus YJL164C, strain tpk1, stronger effect = lower value 0.998 | locus YJL166W, strain qcr8, stronger effect = lower value 0.969 | locus YJL168C, strain set2, stronger effect = lower value 0.985 | locus YJL187C, strain SWE1 (second series), stronger effect = lower value 0.989 | locus YJL187C, strain SWE1, stronger effect = lower value 0.994 | locus YJR066W, strain TOR1, stronger effect = lower value 0.97
active: locus YGL086W, strain mad1, stronger effect = lower value 0.926 | locus YGR229C, strain SMI1, stronger effect = lower value 0.8 | locus YJR043C, strain POL32, stronger effect = lower value 0.85
